Measured values as given in PMC5540273 (PLoS ONE, 2017).

How the values were obtained:
Details in all cases: concentration: 1 μM, replicates: in singlicate; n = 1
BTK = system: BTK
BUB1 = system: BUB1
CAMK1B = system: CAMK1B
CAMK1D = system: CAMK1D
CAMK1G = system: CAMK1G
CAMK1 = system: CAMK1
CAMK2A = system: CAMK2A
CAMK2B = system: CAMK2B
CAMK2D = system: CAMK2D
CAMK2G = system: CAMK2G
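Further: KINOMEscan kinase panel screen.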

Structure (SMILES) | %Inh (BTK) [%] | %Inh (BUB1) [%] | %Inh (CAMK1B) [%] | %Inh (CAMK1D) [%] | %Inh (CAMK1G) [%] | %Inh (CAMK1) [%] | %Inh (CAMK2A) [%] | %Inh (CAMK2B) [%] | %Inh (CAMK2D) [%] | %Inh (CAMK2G) [%]
Cc1ccc(NC(=O)Nc2ccc(Cl)cc2)cc1-c1ccc(C(=O)Nc2ccncc2)cc1 [GSK1398472] | 0 | 43 | 34 | 13 | 0 | 10 | 0 | 0 | 0 | 13
COc1ccc2cc(-c3nc(-c4ccccc4C(C)C)[nH]c3-c3ccncc3)ccc2c1 [SB-660566] | 0 | 89 | 31 | 7 | 0 | 7 | 0 | 0 | 2 | 4
Nc1ncnc2occ(-c3ccc4c(c3)CCN4C(=O)Cc3cc(F)ccc3F)c12 [GSK2645446] | 0 | 0 | 0 | 8 | 9 | 6 | 0 | 0 | 14 | 20
COc1ccc(CSc2nnc(-c3ccc4ncsc4c3)o2)cc1C(F)(F)F | 0 | 0 | 0 | 23 | 2 | 1 | 0 | 0 | 0 | 0
CNCc1ccc2nc(NC(=O)c3ccc(C(C)(C)C)cc3)cn2c1 | 32 | 26 | 33 | 1 | 0 | 1 | 4 | 2 | 1 | 12
COc1cc2ncnc(Nc3cccc(Br)c3)c2cc1OC.Cl [GI230329] | 30 | 96.5 | 0 | 18 | 0 | 23 | 0 | 0 | 0 | 32
COC(=O)C(NC(=O)NC1CCN(c2ccnc(Nc3ccc(F)cc3)n2)C1)c1ccccc1 (stereo not shown) [GSK1379712] | 18 | 37 | 35 | 5 | 0 | 9 | 0 | 0 | 11 | 19
Cn1cncc1C(=O)NC1CCN(c2ccnc(Nc3ccc(F)cc3)n2)C1 (stereo not shown) [GSK1379717] | 0 | 32 | 0 | 22 | 12 | 16 | 0 | 0 | 24 | 32
CS(=O)(=O)Cc1ccc(Nc2nccc(-c3c(-c4cccc(NC(=O)C5CCCCC5)c4)nn4ncccc34)n2)cc1 [GSK350559] | 0 | 98.7 | 0 | 0 | 0 | 0 | 15 | 8 | 0 | 0
CC(=O)c1cccc(NC(=O)NC2CCN(c3ccnc(Nc4ccc(F)cc4)n3)C2)c1 (stereo not shown) [GSK1379710] | 0 | 33 | 39 | 16 | 7 | 20 | 0 | 0 | 4 | 32
O=C(Nc1n[nH]c2cc(-c3ccsc3)ccc12)C1CC1 [SB-732932] | 10 | 20 | 2 | 0 | 23 | 30 | 20 | 11 | 12 | 15
O=C(Nc1n[nH]c2nc(-c3cccs3)c(Br)cc12)C1CCCC1 [SB-743341] | 26 | 0 | 0 | 16 | 0 | 18 | 9 | 12 | 2 | 0
CNc1nc(-c2ccc3c(N)n[nH]c3c2)cc(N2C[C@@H](C(=O)Nc3ccccc3)CC[C@H]2C)n1 [GSK2298859] | 0 | 22 | 6 | 25 | 6 | 28 | 87 | 82 | 21 | 21
COc1ccc(Nc2nccc(-c3ccc(NC(=O)c4cc5cc(F)ccc5[nH]4)cc3)n2)cc1 [GSK1229496] | 0 | 29 | 26 | 0 | 6 | 0 | 0 | 0 | 3 | 34
CCn1c(-c2c(N)noc2C)nc2cnccc21 [SB-737856] | 0 | 20 | 0 | 0 | 0 | 0 | 0 | 0 | 0 | 0
CNC(=O)c1ccc(C)c(-n2c(C)cc(OCc3ccc(F)cc3F)c(Br)c2=O)c1 | 0 | 0 | 0 | 0 | 0 | 0 | 0 | 0 | 0 | 0
O=c1cc(N2CCOCC2)nc2n(Cc3ccccc3F)ccn12 [GSK2297428] | 0 | 0 | 0 | 16 | 5 | 15 | 0 | 0 | 7 | 15

Structure (SMILES) | %Inh (BTK) [%] | %Inh (BUB1) [%] | %Inh (CAMK1B) [%] | %Inh (CAMK1D) [%] | %Inh (CAMK1G) [%] | %Inh (CAMK1) [%] | %Inh (CAMK2A) [%] | %Inh (CAMK2B) [%] | %Inh (CAMK2D) [%] | %Inh (CAMK2G) [%]
Cc1ccc(NC(=O)c2ccc(Cl)cc2)cc1-c1ccc(C(=O)Nc2ccncc2)cc1 [GSK1398467] | 0 | 47 | 4 | 0 | 9 | 4 | 100 | 86 | 10 | 12
Nc1cccc(-c2ccc3c(N)n[nH]c3c2)n1 [GSK2192730] | 0 | 0 | 0 | 30 | 9 | 29 | 0 | 0 | 20 | 31
COc1ccc(Nc2nccc(NCCNC(=O)Nc3cc(C)ccc3C)n2)cc1 [GSK1379899] | 0 | 0 | 4 | 0 | 0 | 3 | 0 | 0 | 0 | 0
Cc1ccccc1-c1cc(-c2c[nH]nc2-c2ccccn2)ccn1 [GW680061] | 3 | 35 | 0 | 16 | 0 | 9 | 0 | 0 | 0 | 11
COc1ccc(Nc2nccc(N3CCC(NC(=O)C(C)c4ccc(Cl)cc4)C3)n2)cc1 (stereo not shown) [GSK1379735] | 0 | 17 | 5 | 14 | 0 | 9 | 14 | 25 | 1 | 15
CC(C)c1ccc(O)cc1Nc1ccnc2ccc(C(F)(F)F)cc12 [GW482059] | 0 | 13 | 27 | 0 | 0 | 0 | 0 | 0 | 0 | 1
Cn1cnc2c(N)ncnc21 [SKF-97623] | 0 | 22 | 41 | 0 | 0 | 0 | 0 | 0 | 0 | 0
Cc1cccc2c(-c3ccncn3)c(-c3ccc(F)cc3)nn12 [GW515532] | 0 | 65 | 9 | 0 | 0 | 5 | 0 | 0 | 0 | 0
CCc1ccc(-c2ccc3c(c2)-c2n[nH]cc2S(=O)(=O)N3C)cc1 | 0 | 0 | 0 | 0 | 0 | 0 | 0 | 0 | 21 | 5
CC(C)c1cc(-c2ccc3c(N)n[nH]c3c2)nc(N)n1 [GSK2250882] | 0 | 60 | 0 | 23 | 6 | 21 | 0 | 0 | 8 | 23
COc1cccc(C2=C(Nc3cc(Cl)c(O)c(Cl)c3)C(=O)NC2=O)c1 [SB-390767] | 0 | 2 | 0 | 16 | 0 | 4 | 0 | 0 | 0 | 0
Fc1ccc(-c2nc[nH]c2-c2ccncc2)cc1 [SB-217360] | 0 | 84 | 0 | 10 | 0 | 0 | 0 | 0 | 0 | 0
CNc1nc(-c2ccc3c(N)n[nH]c3c2)cc(N2C[C@@H](C(=O)NC3CCCCC3)OC[C@H]2C)n1 [GSK2375584] | 7 | 36 | 0 | 20 | 0 | 19 | 0 | 0 | 15 | 34
Cc1ccc(-c2nc(Nc3ccncc3)c3ccccc3n2)s1 [GSK189015] | 0 | 34 | 27 | 12 | 2 | 15 | 0 | 0 | 12 | 24
Cc1ccc(NC(=O)Nc2ccccc2)cc1-c1ccc(C(=O)Nc2ccncc2)cc1 [GSK1398471] | 0 | 0 | 13 | 20 | 0 | 15 | 0 | 0 | 0 | 9
Fc1ccc(-c2nn3cccc(F)c3c2-c2ccncc2)cc1 [GW475620] | 0 | 53 | 39 | 10 | 40 | 6 | 0 | 0 | 6 | 14
Cc1c(Cn2c(C)c(C)n3c(=O)cc(N4CCOCC4)nc23)cccc1C(F)(F)F [GSK2328680] | 0 | 2 | 0 | 5 | 2 | 7 | 0 | 0 | 0 | 15
